# Measured values reported in PubChem BioAssay (Tox21).
# Results filed as inconclusive are left out. A call without a number means that no potency is given here. Calls of active or inactive are those of the source. Unless noted, calls follow the shape of the full dose curve.
# Target: Beta-2 adrenergic receptor (Homo sapiens) (UniProt P07550)
# Experiment: Adrenergic beta2 receptor (ADRB2) small molecule agonists, cell-based qHTS assay (AID 1963593);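 also: CHO cells stably overexpressing human ADRB2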
# Conditions: CHO-ADRB2 cells, cAMP HTRF, 30 min; series mostly up to 92.4 µM
# How it was run: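 CHO cells stably over-expressing ADRB2 were plated overnight at 37C, then dosed with compounds plus a stimulation mix containing 100uM IBMX and 25uM Ro-20-1724 for 0.5hr at room temperature. cAMP was measured by HTRF competition, 1hr.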
# Beta-2 adrenergic receptor (Homo sapiens), sequence (P07550 whole entry, looked up): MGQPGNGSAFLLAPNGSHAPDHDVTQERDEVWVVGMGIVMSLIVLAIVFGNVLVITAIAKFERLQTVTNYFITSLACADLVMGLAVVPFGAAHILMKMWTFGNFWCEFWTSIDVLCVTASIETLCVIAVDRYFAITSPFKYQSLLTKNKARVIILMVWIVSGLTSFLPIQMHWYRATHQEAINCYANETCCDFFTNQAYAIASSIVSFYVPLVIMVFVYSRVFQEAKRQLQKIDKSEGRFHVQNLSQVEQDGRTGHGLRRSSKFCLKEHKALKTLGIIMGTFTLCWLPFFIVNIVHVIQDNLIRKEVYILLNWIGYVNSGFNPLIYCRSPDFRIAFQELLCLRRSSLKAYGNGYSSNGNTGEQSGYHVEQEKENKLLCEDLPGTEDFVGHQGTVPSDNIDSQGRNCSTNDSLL
row,SMILES,Potency
1,Nc1cnn(-c2ccccc2)c(=O)c1Cl,inactive
2,Cl[C@H]1OCCO[C@@H]1Cl,inactive
3,O=[N+]([O-])c1cc(Cl)ccc1Cl,inactive
4,c1nc[nH]n1,inactive
5,COC[C@H](C)N(C(=O)CCl)c1c(C)csc1C,inactive
6,CCC(=O)Nc1ccc(Cl)c(Cl)c1,inactive
7,C=C(C)C(=O)OCC1CO1 (centres undefined),inactive
8,O=C(NC(=O)c1c(F)cccc1F)Nc1cc(Cl)c(OC(F)(F)C(F)C(F)(F)F)cc1Cl (centres undefined),inactive

# Target: D(2) dopamine receptor (Homo sapiens) (UniProt P14416)
# Sequence (P14416 whole entry, looked up): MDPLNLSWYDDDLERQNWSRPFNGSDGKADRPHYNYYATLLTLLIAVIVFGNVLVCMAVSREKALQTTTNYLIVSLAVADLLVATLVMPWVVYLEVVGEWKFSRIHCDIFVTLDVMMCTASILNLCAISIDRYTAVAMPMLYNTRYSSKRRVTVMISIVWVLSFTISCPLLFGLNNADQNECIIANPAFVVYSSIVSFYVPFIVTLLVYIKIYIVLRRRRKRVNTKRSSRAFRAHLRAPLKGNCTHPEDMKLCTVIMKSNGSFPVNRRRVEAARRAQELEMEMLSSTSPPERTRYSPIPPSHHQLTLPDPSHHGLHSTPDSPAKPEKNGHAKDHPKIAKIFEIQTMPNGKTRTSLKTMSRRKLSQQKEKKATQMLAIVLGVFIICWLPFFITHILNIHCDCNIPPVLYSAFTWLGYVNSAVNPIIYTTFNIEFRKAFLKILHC
# Experiment: Dopamine D2 receptor (DRD2) small molecule agonists, cell-based qHTS assay (AID 1963594); also: nearly all actives have a fitted effect of over 35% in size
# Conditions: HEK293-DRD2 cAMP HTRF, agonist mode, 30 min; series mostly up to 92.4 µM
# How it was run: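 HEK293 cells stably expressing DRD2 were cultured 24 h at 37 C, then given Ro20-1724 (0.1 mM final) and compounds for 10 min at room temperature. NKH477 (200nM) was then added for 30 min. cAMP was read by HTRF.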
row,SMILES,Potency
1,O=C(Cl)CCl,inactive
2,COC(=O)c1ccccc1N,inactive
3,CN(C)NC(=O)CCC(=O)O,inactive
4,CN(C)C(=O)C(c1ccccc1)c1ccccc1,inactive
5,ClCc1ccccn1,inactive
6,CCCOC(=O)c1ccccc1C(=O)OCCC,inactive
7,Cc1ccc(N)c(N)c1,inactive
8,N#CC1(N=NC2(C#N)CCCCC2)CCCCC1,inactive
9,C=C(C)C(=O)OCC(CC)CCCC (centres undefined),inactive
10,O=C(CCN1CC1)OCC(CO)(COC(=O)CCN1CC1)COC(=O)CCN1CC1,inactive
11,CCCCOC(=O)c1ccccc1C(=O)OCCCC,inactive
12,CC(O)CN(CC(C)O)CC(C)O (centres undefined),inactive
13,CN(N=O)C(N)=O,inactive
14,CCOC(=O)c1cncn1C(C)c1ccccc1 (centres undefined),inactive
15,CCN(CC)c1ccccc1,inactive
16,O=[N+]([O-])c1ccccc1O,inactive
17,c1ccc(P(c2ccccc2)c2ccccc2)cc1,inactive

row,SMILES,Potency
1,CCCCCBr,inactive
2,c1ccc2c(c1)sc1ccccc12,inactive
3,COc1ccc2c3c1O[C@H]1[C@H](O)CC[C@H]4[C@@H](C2)N(C)CC[C@@]341,inactive
4,CC(Cl)C(=O)O (centres undefined),inactive
5,Clc1ccc(Cl)cc1,inactive
6,FC(F)(F)c1ccc(Cl)cc1,inactive
7,CCCCCCCCCBr,inactive
8,COC(=O)NS(=O)(=O)c1ccc(N)cc1,inactive
9,CC(O)CN1CCN(CC(=O)[O-])CCN(CC(=O)[O-])CCN(CC(=O)[O-])CC1.[Gd+3] (centres undefined),inactive
10,Nc1cnn(-c2ccccc2)c(=O)c1Cl,inactive
11,Cl[C@H]1OCCO[C@@H]1Cl,inactive
12,O=[N+]([O-])c1cc(Cl)ccc1Cl,inactive
13,c1nc[nH]n1,inactive
14,COC[C@H](C)N(C(=O)CCl)c1c(C)csc1C,inactive
15,CCC(=O)Nc1ccc(Cl)c(Cl)c1,inactive
16,C=C(C)C(=O)OCC1CO1 (centres undefined),inactive
17,O=C(NC(=O)c1c(F)cccc1F)Nc1cc(Cl)c(OC(F)(F)C(F)C(F)(F)F)cc1Cl (centres undefined),inactive

# Target: D(2) dopamine receptor (Homo sapiens) (UniProt P14416)
# Experiment: Dopamine D2 receptor (DRD2) small molecule antagonists, cell-based qHTS assay (AID 1963595; active = well fitted inhibition curve with a large enough effect in the signal ratio in the repeat runs, with a control signal flat; the % refers to the signal ratio)
# Conditions: HEK293-DRD2 cAMP HTRF antagonist mode; series mostly up to 92.4 µM
# How it was run: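 HEK293 cells stably expressing DRD2 were preincubated with 0.1 mM Ro20-1724, then with compound for 10 min at room temperature. Cells were stimulated with 200 nM NKH477 plus 12 nM quinpirole for 30 min, and cAMP was read by HTRF.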
row,SMILES,Potency
1,O=C(Cl)CCl,inactive
2,COC(=O)c1ccccc1N,inactive
3,CN(C)NC(=O)CCC(=O)O,inactive
4,CN(C)C(=O)C(c1ccccc1)c1ccccc1,inactive
5,ClCc1ccccn1,inactive
6,CCCOC(=O)c1ccccc1C(=O)OCCC,inactive
7,Cc1ccc(N)c(N)c1,inactive
8,N#CC1(N=NC2(C#N)CCCCC2)CCCCC1,inactive
9,C=C(C)C(=O)OCC(CC)CCCC (centres undefined),inactive
10,O=C(CCN1CC1)OCC(CO)(COC(=O)CCN1CC1)COC(=O)CCN1CC1,inactive
11,CCCCOC(=O)c1ccccc1C(=O)OCCCC,inactive
12,CC(O)CN(CC(C)O)CC(C)O (centres undefined),inactive
13,CCN(CC)c1ccccc1,inactive
14,O=[N+]([O-])c1ccccc1O,inactive
15,c1ccc(P(c2ccccc2)c2ccccc2)cc1,inactive
16,CCCCCBr,inactive
17,c1ccc2c(c1)sc1ccccc12,inactive
18,COc1ccc2c3c1O[C@H]1[C@H](O)CC[C@H]4[C@@H](C2)N(C)CC[C@@]341,inactive
19,CC(Cl)C(=O)O (centres undefined),inactive
20,Clc1ccc(Cl)cc1,inactive
21,FC(F)(F)c1ccc(Cl)cc1,inactive
22,CC(O)CN1CCN(CC(=O)[O-])CCN(CC(=O)[O-])CCN(CC(=O)[O-])CC1.[Gd+3] (centres undefined),inactive
23,Nc1cnn(-c2ccccc2)c(=O)c1Cl,inactive
24,Cl[C@H]1OCCO[C@@H]1Cl,inactive
25,c1nc[nH]n1,inactive
26,COC[C@H](C)N(C(=O)CCl)c1c(C)csc1C,inactive
27,C=C(C)C(=O)OCC1CO1 (centres undefined),inactive
